Rows were chosen to be rich in hits. Some 2.4% of all compounds tested hit in one or more screens of this group.
CHO-K1 Ca antag – nonselective inhibitor or artifact in parental CHO-K1 cells | ATP-induced calcium, Fluo-8 fluorescence | inhibition, % at 3 µM | 360,000 compounds, 0.6% hits | AID 602250;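 active = inhibition above a per-plate cutoff, the plate's mean sample inhibition plus 3 SD, cut at about 24% in these data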
M1 ag – activates human CHRM1 receptor. P11229. CHO-K1 hM1, Fluo-8 calcium fluorescence, agonist mode; 0% DMSO, 100% acetylcholine EC100. activation, % at 3 µM. 360,000 compounds, 0.33% hits. AID 588814;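 active = activation above the run's mean compound activation plus 3 SD, cut at about 16% in these data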;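 note: peak over basal fluorescence ratio within a 140 s kinetic read after compound addition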
Target sequence (P11229 whole entry, looked up): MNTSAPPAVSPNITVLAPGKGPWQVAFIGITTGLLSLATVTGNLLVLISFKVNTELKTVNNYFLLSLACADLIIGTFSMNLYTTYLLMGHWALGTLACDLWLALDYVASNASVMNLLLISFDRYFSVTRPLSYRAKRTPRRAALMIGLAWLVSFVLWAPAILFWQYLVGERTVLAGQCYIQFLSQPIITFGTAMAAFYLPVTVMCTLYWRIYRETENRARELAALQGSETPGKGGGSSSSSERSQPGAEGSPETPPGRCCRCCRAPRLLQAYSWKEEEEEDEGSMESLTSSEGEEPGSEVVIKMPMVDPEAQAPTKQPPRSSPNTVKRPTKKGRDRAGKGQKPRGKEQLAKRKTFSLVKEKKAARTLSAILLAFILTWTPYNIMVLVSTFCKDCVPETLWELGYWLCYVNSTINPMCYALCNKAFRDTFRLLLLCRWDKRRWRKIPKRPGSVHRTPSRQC
CHO-K1 Ca PAM – counter-screen for M1 PAMs: effect in parental CHO-K1 cells; ATP EC20, Fluo-8 calcium fluorescence; 0% at ATP EC20, 100% at ATP max; activation, % at 3 µM; 360,000 compounds, 0.02% hits;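 active = activation above the run cutoff, the mean activation of all test compounds plus 3 SD, cut at about 40% in these data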;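 note: peak over basal fluorescence ratio in a 140 s read after ATP addition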
M1 ag parental – nonselective activator or artifact in parental CHO-K1 cells; Fluo-8 calcium fluorescence; scaled to maximal ATP response, vehicle zero; 360,000 compounds, 0.48% hits; activation, % at 3 µM; in the data active = activation above about 15%;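 note: untransfected CHO-K1 host cells lacking M1 receptor as counterscreen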
CHRM1 PAM – human CHRM1 positive allosteric modulation. P11229. CHO-K1 hM1, Fluo-8 calcium fluorescence, ACh EC20; 0% = ACh EC20, 100% = maximal ACh. activation, % at 3 µM. 360,000 compounds, 0.088% hits. AID 588819; in the data active = activation above about 19%, passing the limit was not always enough
M1 antag – human CHRM1 antagonism; CHO-K1 hM1, Fluo-8 calcium fluorescence, ACh EC80 antagonist; inhibition, % at 3 µM; 360,000 compounds, 1.3% hits; P11229;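 active = percent inhibition above its own plate's cutoff, namely the mean of that plate's compound wells plus 3 SD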;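 note: peak over basal fluorescence ratio during 140 s after agonist addition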
Hits are given with their value; n = inactive.

SMILES | CHO-K1 Ca antag | M1 ag | CHO-K1 Ca PAM | M1 ag parental | CHRM1 PAM | M1 antag
O=C1CC(N(O)c2ccccc2)C(=O)N1c1cc(Cl)cc(Cl)c1 (centres undefined) | n | 26.8 | n | n | n | n
CCCCN(CC)CCNC(=O)c1cc2c(-c3ccccc3F)nn(C)c2s1 | n | n | n | n | 27.8 | n
COC(=O)Cn1c(=NC(=O)C(C)C)sc2c(C)cc(C)cc21 | 30 | n | n | n | n | n
Cc1c(C=C(C#N)c2ccc([N+](=O)[O-])cc2)c(=O)n(-c2ccccc2)n1C | n | n | n | n | n | 29.9
N#CC(c1ccc(Cl)cc1)c1ccc2c(C(F)(F)F)cc(C(F)(F)F)nc2n1 (centres undefined) | 24 | n | n | n | n | n
CN(C)/C=N/c1nc2nccc(-c3ccc(F)cc3)n2n1 | n | n | n | n | n | n
CC(C)(C)NC(=O)NC(=O)COC(=O)c1ccc(OC(F)F)cc1 | 27.7 | n | n | n | n | n
Clc1cccc(CN2CCC(Cc3ccccc3)CC2)c1 | n | n | n | n | n | n
OCC1(Cc2ccc(Cl)cc2)CCN(Cc2ccc(Oc3ncccn3)cc2)CC1 | n | n | n | n | n | 44
CC(C)=CCN1CCN(Cc2nc(-c3ccccc3)cs2)CC1CCO (centres undefined) | n | n | n | n | n | 34
O=C(C1CCC1)N1CCN(c2cccc(C(F)(F)F)c2)CC1 | n | n | n | n | n | n
COc1ccc(-c2cc(C(=O)N(C)Cc3nc4ccccc4c(=O)[nH]3)c3ccccc3n2)cc1OC | n | n | n | n | n | 33
CC(=O)NCCC(=O)Nc1cc(S(=O)(=O)N2CCOCC2)ccc1Oc1ccccc1 | n | n | n | n | n | n
Cc1c(CCOC(=O)c2ccccc2)sc[n+]1Cc1ccccc1 | 26 | n | n | n | n | 98
Clc1cccc(Cl)c1-c1noc(CN2CCOCC2)n1 | n | n | n | n | n | n
CC(=NNc1nc2ccccc2o1)c1cc2ccccc2cn1 | n | n | n | n | n | n
CCCS(=O)(=O)NC(=O)C1(C)CCCN(C(=O)c2ccc3ccccc3c2)C1 (centres undefined) | n | n | n | n | n | n
O=C(O)c1ccc(S(=O)(=O)NC2CCCc3ccccc32)cc1 (centres undefined) | n | n | n | n | n | n
CCCCC/C=C/C1=CC(=O)C[C@H](c2ccc(OC)c(OC)c2)C1 | n | n | n | n | n | n
Cc1nc2nc(SCC(=O)NCCCN3CCCC(C)C3)nn2c(C)c1Cc1ccccc1Cl (centres undefined) | n | n | n | n | n | 63
COc1cc(NC(=O)CCN2CCN(c3ccccc3OC)CC2)cc(OC)c1 | n | n | n | n | n | n
O=S(=O)(c1ccccc1F)N1CCN(c2nc(-c3cccnc3)nc3ccccc23)CC1 | n | n | n | n | n | n
CCn1nc(C)c(CN2CCCC(CO)(Cc3cccc(Cl)c3)C2)c1C (centres undefined) | n | n | n | n | n | 54.0
COc1c(F)c(F)c(C(=O)Nc2ccc(N3CCN(Cc4ccccc4)CC3)cc2)c(F)c1F | n | n | n | n | n | 47.3
Cc1cccc(NS(=O)(=O)c2ccc(C)c(C(=O)NNC(=O)c3csc(N4CCOCC4)n3)c2)c1 | n | n | n | n | n | n
SMILES | CHO-K1 Ca antag | M1 ag | CHO-K1 Ca PAM | M1 ag parental | CHRM1 PAM | M1 antag
O=C(CN1CCOCC1)NN=C(c1ccccc1)c1ccccc1 | n | n | n | n | n | n
COCCN(C(=O)Cc1cccs1)C(C(=O)NCc1ccc(OC)cc1)c1ccc(C)cc1 (centres undefined) | n | n | n | n | n | n
O=C(CN1CCN(Cc2ccccc2Cl)CC1)N/N=C/c1ccco1 | n | n | n | 17 | n | n
CCN(c1ccccc1)S(=O)(=O)c1ccc(Cl)c(NC(=O)CN2C(=O)NC3(CCCC3)C2=O)c1 | n | n | n | n | n | n
CC(C)[C@H](NC(=O)[C@H](CCCN=C(N)N)NC(=O)NC(Cc1ccccc1)C(=O)O)C(=O)NC(C=O)CCCN=C(N)N (some centres undefined) | 27 | n | n | n | n | n
CC(C)C[C@H](NC(=O)OC(C)(C)C)C(=O)N[C@@H](CO)[C@H](O)[C@@H]1C[C@@H]1C(=O)N1CCCC1 | n | n | n | n | n | n
CC1CCC(C(C)C)C(OC(=O)C[n+]2cc(-c3ccc(Cl)cc3)n3c2CCCCC3)C1 (centres undefined) | n | n | n | n | n | 75

Screens (PubChem BioAssay)
